Records with an inconclusive call do not appear. Active and inactive are the calls of the source. Calls come from the whole dose curve; as a rule, active = well fitted curve in the direction sought with a large enough effect; inconclusive = small, poorly fitted or top-dose-only effect, or another doubt; inactive = no such curve, though single readings can be large; an effect the other way counts as inactive or inconclusive.
Legend:
[1] = qHTS for Inhibitors of Plasmodium falciparum (DD2) proliferation (AID 504314);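 note: parasite DNA measured by SYBR Green fluorescence after red cell lysis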
Procedure, shortened: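 SYBR Green growth assay: 72 h compound exposure of infected red cells (2.5% hematocrit, 0.3% parasitemia), then lysis and overnight dye staining, fluorescence 485/535 nm. Values scaled between DMSO and 0.29 uM artemisinin controls.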

[2] = qHTS for Inhibitors of Plasmodium falciparum (GB4) proliferation (AID 504315); note: nearly all actives have a fitted effect of over 50% in size
Procedure, shortened: (§1)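 Parasite growth measured as SYBR Green DNA fluorescence (ex 485, em 535 nm) after overnight lysis following 72 h culture at 37 °C, 0.3% parasitemia, 2.5% hematocrit. Values normalized against DMSO and 0.29 uM artemisinin controls, with plate-stack correction.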

[3] = qHTS for Inhibitors of Plasmodium falciparum (7G8) proliferation (AID 504316); note: series mostly up to about 6.7 µM; nearly all actives have a fitted effect of over 65% in size
Procedure, shortened: as §1

[4] = qHTS for Inhibitors of Plasmodium falciparum (CP250) proliferation (AID 504320)
Procedure, shortened: as §1

[5] = qHTS for Inhibitors of Plasmodium falciparum (HB3) proliferation (AID 504318); note: nearly all actives have a fitted effect of over 60% in size
Procedure, shortened: as §1

Measured: Potency

CCCCc1nc2c(c3c1C[C@H](C)OC3)CN(S(=O)(=O)c1ccc(C#N)cc1)CC2
not listed: [5]
inactive: all other assays above

C[C@H]1Cc2c(-c3ccccc3)nc3c(c2CO1)CN(C(=O)c1ccco1)CC3
not listed: [5]
inactive: all other assays above

CC1(OC(=O)C2CCCC2)C(=O)C=C2C=C(c3ccsc3)N(CCCCO)C=C2C1=O (stereo unspecified)
not listed: [5]
inactive: all other assays above

COC(=O)CCCC1=CC2=C(c3ccccc3)C(=O)C(C)(OC(=O)C3CCCC3)C(=O)C2=CN1CCc1ccccn1 (stereo unspecified)
not listed: [5]
inactive: all other assays above

COC/C=C/C1=CC2=CC(=O)C(C)(OC(=O)c3cnc4ccccc4n3)C(=O)C2=CN1C1CC1 (stereo unspecified)
not listed: [5]
inactive: all other assays above

COC(=O)CCC(=O)OC1(C)C(=O)C2=CN(C3CC3)C(c3ccc(OC)cc3)=CC2=C(Br)C1=O (stereo unspecified)
inactive: [1] | [3] | [5]

COCCN1C(=O)N[C@@H](c2cccc(C(F)(F)F)c2)[C@@H](C(=O)OC)[C@H]1C
not listed: [5]
inactive: all other assays above

CCN1C(=O)N[C@@H](CCc2ccccc2)[C@H](C(=O)OC)[C@H]1C
not listed: [5]
inactive: all other assays above

CCCCC1=CC2=CC(=O)C(C)(OC(=O)CC)C(=O)C2=CN1C(CO)CO (stereo unspecified)
not listed: [5]
inactive: all other assays above

CCCCc1nc2c(c3c1C[C@H](C)OC3)CN(C(=O)Nc1ccc(OC)cc1)CC2
inactive: all assays above

CCOC(=O)CN1C(=O)N[C@@H](c2cccs2)C(C(C)=O)=C1C
inactive: all assays above

CCN1C(=O)N[C@@H](c2cccc(C(F)(F)F)c2)C(C(C)=O)=C1C
not listed: [2]
inactive: all other assays above

COc1ccc(-c2nc3c(c4c2C[C@H](c2ccccc2)OC4)CN(S(=O)(=O)c2ccc4c(c2)OCCN4C)CC3)c(C)c1
inactive: [1] | [3] | [4]

COC/C=C/C1=CC2=CC(=O)C(C)(OC(=O)c3cnc4ccccc4n3)C(=O)C2=CN1Cc1ccc(OC)cc1 (stereo unspecified)
inactive: [1] | [3] | [5]

COC(=O)C1=C(C(=O)OC)[C@@H]2N(C)c3ccccc3[C@@]23C[C@@H](C(=O)OC)N(S(=O)(=O)c2ccc(C)cc2)C3=N1
inactive: [1] | [3] | [5]

C=C(C(C)=O)C(O)C=Cc1ccco1 (stereo unspecified)
not listed: [2]
inactive: all other assays above

COc1ccc(-c2nc3c(c4c2C[C@H](c2ccccc2)OC4)CN(C(=O)NCCc2c[nH]c4ccccc24)CC3)c(C)c1
not listed: [2]
inactive: all other assays above
